About 83,000 compounds went through this panel and 20% of them were active in at least one assay; those are over-represented in the sample as a whole.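 Testing used 96-well plates and a 48-hour single-concentration exposure. Example: -40 means 40% of the starting cells died.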 Calls of active or inactive are those of the source. The calls were made as follows: active = growth percent below 10; inactive = the rest.
Key:
Assay in all cases: NCI-60 one-dose screen, 48 h (100 = growth as untreated, 0 = no growth, -100 = all killed)
[1] = system: DU-145 prostate; details: 10 µM unless noted
[2] = system: K-562 leukemia; details: 10 µM unless noted
[3] = system: MALME-3M melanoma; details: 10 µM unless noted
[4] = system: MDA-MB-231 breast; details: 10 µM unless noted
[5] = system: RXF 393 renal; details: 10 µM unless noted
[6] = system: SF-268 CNS; details: 10 µM unless noted
[7] = system: SF-295 CNS; details: 10 µM unless noted
[8] = system: SF-539 CNS; details: 10 µM unless noted
[9] = system: UACC-257 melanoma; details: 10 µM
[10] = system: M14 melanoma; details: 10 µM unless noted
[11] = system: HCT-15 colon; details: 10 µM unless noted
[12] = system: HT29 colon; details: 10 µM unless noted
[13] = system: SNB-75 CNS; details: 10 µM unless noted
[14] = system: SNB-19 CNS; details: 10 µM unless noted
[15] = system: U251 CNS; details: 10 µM unless noted
[16] = system: PC-3 prostate; details: 10 µM unless noted
[17] = system: SK-MEL-5 melanoma; details: 10 µM unless noted
[18] = system: UACC-62 melanoma; details: 10 µM unless noted
[19] = system: LOX IMVI melanoma; details: 10 µM unless noted
[20] = system: SK-MEL-28 melanoma; details: 10 µM unless noted

Measured: growth

CCOc1c(C#N)c(Nc2ccc(S(N)(=O)=O)cc2)c(C#N)c2nnc(C)n12
inactive: [1] 109% | [2] 110% | [3] 99.1% | [4] 90.6% | [5] 132% | [6] 99% | [7] 105% | [8] 97.2% | [9] 104% | [10] 100% | [11] 105% | [12] 107% | [13] 91% | [14] 101% | [15] 108% | [16] 85.4% | [17] 97.8% | [18] 91.8% | [19] 95.6% | [20] 110%

CC1CCc2c(sc3nc(SCC(=O)N/N=C/c4ccc(Cl)cc4)n(-c4ccccc4)c(=O)c23)C1 (stereo not given)
inactive: [1] 97.8% | [2] 100% | [3] 99% | [4] 89.5% | [6] 81.6% | [7] 95.2% | [8] 90% | [9] 102% | [10] 102% | [11] 96.3% | [12] 107% | [13] 98.5% | [14] 81.6% | [15] 93.9% | [16] 95.3% | [17] 104% | [18] 92.8% | [19] 84.1% | [20] 102%
active: [5] -2.72%

O=c1c2ccccc2nc(COc2ccccc2)n1/N=C/C=C/c1ccccc1
inactive: [1] 104% | [2] 109% | [3] 96.9% | [4] 93.4% | [5] 101% | [6] 97.5% | [7] 102% | [8] 100% | [9] 95.3% | [10] 97.8% | [11] 76.9% | [12] 98.1% | [13] 83.4% | [14] 82.9% | [15] 98.4% | [16] 89.6% | [17] 99.3% | [18] 94.5% | [19] 72.1% | [20] 94.3%

CCC(=O)Nc1ccc(-c2nc(-c3cccc(O)c3)c(-c3ccnc(Br)c3)[nH]2)cc1
active: [5] -4.84% | [13] 8.26%
inactive: [1] 56% | [2] 32.8% | [3] 59.8% | [4] 71.8% | [6] 82.1% | [7] 45.8% | [8] 57.1% | [9] 64.1% | [10] 66.7% | [11] 78.6% | [12] 51.7% | [14] 58% | [15] 47.8% | [16] 60.5% | [17] 77% | [18] 34.6% | [19] 59.3% | [20] 59.1%

Cc1nn(-c2ccccc2)c2nc(CCl)[nH]c(=O)c12
active: [19] 2.09%
inactive: [1] 83.6% | [2] 19.2% | [3] 103% | [4] 88.4% | [5] 99.2% | [6] 106% | [7] 109% | [8] 36.9% | [9] 97.9% | [10] 99% | [11] 90.6% | [12] 106% | [13] 93.9% | [14] 89.4% | [15] 101% | [16] 102% | [17] 98.7% | [18] 96.2% | [20] 110%

COc1cc(C2=NN(C(C)=O)C(c3ccc(N4CCOCC4)cc3)C2)cc(OC)c1OC (stereo not given)
inactive: [1] 107% | [2] 114% | [3] 94.4% | [4] 92% | [5] 108% | [6] 99% | [7] 101% | [8] 102% | [9] 103% | [10] 84.1% | [11] 107% | [12] 109% | [13] 96% | [14] 98.6% | [15] 104% | [16] 106% | [17] 97.7% | [18] 87.8% | [19] 98.1% | [20] 104%

CCOC(=O)/C(F)=C/C1CC1CCc1cccc(C(F)(F)F)c1 (stereo not given)
inactive: [1] 110% | [2] 111% | [3] 106% | [4] 107% | [5] 129% | [6] 105% | [7] 99.6% | [8] 99.4% | [9] 111% | [10] 98.9% | [11] 101% | [12] 107% | [13] 102% | [14] 97.1% | [15] 113% | [16] 105% | [17] 100% | [18] 96.5% | [19] 102% | [20] 98.8%

C#C[C@]1(O)CC[C@H]2[C@@H]3CC=C4c5sc(Nc6cc(OC)ccc6OC)nc5CC[C@]4(C)[C@H]3CC[C@@]21C
inactive: [1] 43.8% | [3] 14.4% | [4] 35.9% | [6] 30.8% | [11] 10.3% | [12] 21.1% | [14] 38.3% | [15] 26.1% | [16] 18.9%
active: [2] 6.54% | [5] -57.4% | [7] -67% | [8] -19.4% | [9] 0.933% | [10] -1.11% | [13] 2.31% | [17] 6.5% | [18] -14% | [19] 5.19% | [20] -46.6%

Oc1ccc(CSc2nnc(-c3cnccn3)o2)c2cccnc12
inactive: [1] 26.1% | [2] 10.2% | [4] 31% | [5] 20.6% | [6] 22.9% | [8] 18.6% | [10] 28.6% | [11] 13.8% | [12] 25.2% | [13] 26.5% | [14] 18.1% | [15] 18.5% | [16] 15.2% | [18] 15% | [19] 17.5% | [20] 37.6%
active: [3] -6.87% | [7] -7.6% | [9] 6.92% | [17] -38.5%

C#C[C@]1(O)CC[C@H]2[C@@H]3CC=C4c5sc(-c6cccc(F)c6)nc5CC[C@]4(C)[C@H]3CC[C@@]21C
inactive: [1] 99.2% | [2] 19% | [3] 95.4% | [4] 93.2% | [5] 20.7% | [6] 85.8% | [7] 61.9% | [8] 67.3% | [9] 90% | [10] 82% | [11] 53.5% | [12] 78.4% | [13] 70% | [14] 87.3% | [15] 75% | [16] 68.7% | [17] 96.4% | [18] 74.9% | [19] 80.8% | [20] 81.1%

CCCCCCNC(=O)Oc1ccc(/C(=C(/C)c2ccc(OC)cc2)c2ccc(OCCN3CCCC3)cc2)cc1
inactive: [1] 91.6% | [4] 65.7% | [5] 61.9% | [6] 83.6% | [7] 46.8% | [8] 37.7% | [11] 17.3% | [12] 13.9% | [13] 85.5% | [14] 72.2% | [15] 58.6% | [16] 67.7% | [17] 53.7% | [18] 74.2% | [20] 60.3%
active: [2] 6.93% | [3] -13.6% | [9] 2.85% | [10] -35.5% | [19] -39.1%

CN(C)c1ccc(/C=N/Nc2nc(N/N=C/c3ccc(N(C)C)cc3)nc(N3CCOCC3)n2)cc1
active: [2] 6.35%
inactive: [1] 92.7% | [3] 114% | [4] 99.5% | [5] 93.1% | [6] 97.8% | [7] 13.8% | [8] 96.7% | [9] 103% | [10] 103% | [11] 22.4% | [12] 102% | [13] 87.4% | [14] 91.3% | [15] 44.3% | [16] 87.7% | [17] 100% | [18] 97.8% | [19] 87.7% | [20] 106%

O=C(NCCNc1cc(-c2cn(-c3ccccc3)nc2-c2cccc(O)c2)ccn1)Nc1ccc(Cl)c(C(F)(F)F)c1
active: [7] 7.84% | [11] 2.46% | [19] 0.724%
inactive: [1] 94.6% | [2] 35.5% | [3] 83% | [4] 36% | [5] 15.3% | [6] 48.6% | [8] 40.2% | [9] 89.6% | [10] 48.3% | [12] 34.8% | [13] 42.8% | [14] 46.8% | [15] 42.8% | [16] 42.2% | [17] 65.9% | [18] 77% | [20] 42.1%

CCOC(=O)c1nn(-c2ccccc2)c(=O)c2c(N)c(C#N)c(-c3cccs3)cc12
active: [13] -8.81%
inactive: [1] 88.3% | [2] 87.5% | [3] 88.4% | [4] 76.5% | [5] 59.9% | [6] 85.5% | [7] 64.4% | [8] 57.2% | [9] 93.5% | [10] 94.4% | [11] 87.6% | [12] 61.9% | [14] 70.5% | [15] 77.3% | [16] 79.9% | [17] 96.4% | [18] 85.8% | [19] 73% | [20] 99.9%

— PubChem BioAssay (NCI)
